About 2,200 (0.61%) of roughly 360,000 compounds were called active. The list comes from a sample in which actives are over-represented; it also holds similar structures and randomly drawn compounds. Unmarked numbers belong to inactive results.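 How the source made its calls: active means inhibition above a per-plate cutoff, the plate's mean sample inhibition plus 3 SD (cut at about 24% in these data); inactive means the rest.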

This assay can be described thus: calcium signal blockers in parental CHO-K1 cells – cell-based, Fluo-8 calcium fluorescence, full deck, 1536-well, counter-screen for M1 antagonist project, primary screen (AID 602250).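 Further: 0% = DMSO plus EC80 ATP and 100% = DMSO alone without ATP.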 The following applies: ATP-induced calcium, Fluo-8 fluorescence, at 3 µM, stronger effect = higher value. (Counterscreens check selectivity or assay interference.)
What is called inhibition is the relative decrease from the control value, in per cent. As for `O=C(O)c1ccccc1-c1ccccc1C(=O)Nc1nccs1`, the inhibition was -12.8%.
Then `CC1CCCN(CC(O)COc2ccc3c(c2)OCO3)C1` (configuration not stated), with -7.13%; and `CC(=O)c1cccc(NC(=O)[C@@H](NC(N)=O)C(C)C)c1`, with -2.68%; and `CN(C)S(=O)(=O)c1ccc(C(=O)NCCN=C2NS(=O)(=O)c3ccccc32)cc1`, with -3.13%.
Then `COc1ccc(C2(CNC(=O)Cc3ccc(OC)c(OC)c3)CCCC2)cc1`, with 0.54%.
Regarding `CN(Cc1nc(-c2cnccn2)no1)Cc1n[nH]c2c1CCCCC2`, the inhibition is -7.73%.
Regarding `Cc1noc(C)c1S(=O)(=O)Nc1cc(C(F)(F)F)ccc1N1CCOCC1`, the inhibition is 3.45%.
Then `CCC1=NN(C(=O)Cc2ccc([N+](=O)[O-])cc2)C(O)(c2ccc(Br)cc2)C1` (configuration not stated), with -13.2%; and `CCOC(=O)C1=CC[C@@H](c2ccncc2)N(S(=O)(=O)c2ccc(C)cc2)C1`, with 25.1% (active); and `COc1cc(C(=O)NCc2cc3cc(Cl)ccc3n2C)cc(OC)c1OC`, with -7.3%.
Then `OCCc1ccc(NCCc2ccco2)cc1`, with 29.2% (active).
Then `COc1ccc(C(=O)NC2CCCc3c2cnn3-c2cccc(C)c2C)c(OC)n1` (configuration not stated), with 19.6%; and `CCC(C)(C)NC(=O)C(c1ccc(O)cc1)N(C(=O)Cn1nnc2ccccc21)c1ccc(NC(C)=O)cc1` (configuration not stated), with -17.9%.
Take `CC(=O)c1ccc(NC(=O)C2CCCN2S(=O)(=O)c2cccs2)cc1` (configuration not stated): the inhibition was 24% (active).
Then `CN(CC(=O)Nc1cccc(F)c1)C(=O)C1=COCCO1`, with 9.82%.
Then `COc1cc(OC)cc(-c2nnc(SCC(=O)Nc3ccc(C(=O)O)cc3)s2)c1`, with -8.28%; and `O=C(c1ccc(S(=O)(=O)NCc2ccco2)cc1)N1CCN(c2ccccc2)CC1`, with -11.5%; and `Cc1c(NC(=O)Nc2ccccc2Cl)sc(=S)n1C`, with 24.7% (active).
Then `COc1ccc(C(=O)OCC(=O)Nc2cccc(C(C)=O)c2)cc1OC`, with -4.37%.
Regarding `CC(C)N1CCc2c(sc(NC(=O)Cc3ccccc3)c2C#N)C1`, the inhibition was 24.7% (active).
Then `CCSc1nc(O)c(C(c2cccc(OC)c2)c2c(O)nc(SCC)[nH]c2=O)c(=O)[nH]1`, with -3.25%; and `O=C(c1ccccc1F)N(Cc1ccccc1)Cc1ccccc1`, with -7.64%; and `Cc1cccn2c(=O)c(/C=C(\C#N)S(=O)(=O)c3ccc(Cl)cc3)c(N3CCC(C(N)=O)CC3)nc12`, with -14.1%.
For the molecule `O=C(N/N=C/c1ccc(OC(=O)c2ccccc2Cl)cc1)c1ccc(O)cc1`, the inhibition is 24.1% (active).
Regarding `O=C(C1CCCO1)N1CCN(S(=O)(=O)c2ccc(Br)cc2)CC1` (configuration not stated), the inhibition is 5.99%.
Then `CCOc1ccccc1N1C(=O)CC(Sc2nccc(C)n2)C1=O` (configuration not stated), with -15.2%; and `CC(=O)c1cccc(NC(=O)C2CCCN2S(=O)(=O)c2cccc3nsnc23)c1` (configuration not stated), with 5.27%.
In the case of `CN(CCO)Cc1csc2ccc(Br)cc12`, the inhibition was -7.65%.
Then `CNS(=O)(=O)c1ccc2c(c1)[nH]c(=S)n2C`, with 35.9% (active).
Then `C#Cc1ccc([C@@H]2C=C(C(=O)O)O[C@H](OCCCCO)C2)cc1`, with -9.51%; and `COc1ccccc1-n1c(C)nc2cc(C(=O)NCc3ccc4c(c3)OCO4)ccc21`, with -1.86%.
For `COC(=O)c1ccc(C(=O)NC2CC(C)(C)Cc3c2cnn3-c2ccc(F)cc2)nc1` (configuration not stated), the inhibition was -7.53%.
Then `O=C(CCn1nnnc1CN1CCOCC1)N1CCC(c2ccccc2Cl)C1` (configuration not stated), with -9.8%; and `O=C1NC(=O)C2C1C(c1ccc([N+](=O)[O-])cc1)=NN2Cc1ccccc1` (configuration not stated), with -6.56%.
Then `Nc1nonc1-c1nc2ccccc2n1Cc1ccc(F)cc1`, with 24.1% (active).
For the molecule `Cc1ccccc1Cn1nc(C)c(NC(=O)C(F)(F)F)c1C`, the inhibition is -5.32%.
Take `CN1OC[C@@H]2CN(C(=O)c3cccc4ccccc34)[C@H](c3ccc(N4CCCCC4)cc3)C[C@@H]21`: the inhibition was 16.5%.
Then `N#CC1(Nc2ccc3c4c(cccc24)CC3)CCCCC1`, with 35.7% (active); and `CCc1ccccc1NC(=O)c1ccc2c(c1)CCN2S(C)(=O)=O`, with 4.89%.
Then `COC(=O)c1ccccc1NC(=O)CN(Cc1ccc(Cl)cc1)S(C)(=O)=O`, with -17.4%; and `Cn1c(=O)[nH]c(=O)c2c1nc(N(CCO)Cc1ccccc1)n2Cc1ccccc1Cl`, with -11.1%.
Turning to `CC(C)Oc1ccc(S(=O)(=O)N2CCOCC2)cc1NC(=O)C1CSC2(C)CCC(=O)N12` (configuration not stated), the inhibition is 0.94%.
Then `CCOC(=O)COc1cc(OCC(=O)OCC)c2c(=O)cc(-c3ccccc3)oc2c1`, with -13.4%; and `Cc1cc(OCC(=O)Nc2c(C)n(C)n(-c3ccccc3)c2=O)ccc1[N+](=O)[O-]`, with -14.3%.
Then `COc1cc(-c2nnc(NC(=O)CS(=O)(=O)c3ccc(Cl)cc3)o2)cc(OC)c1OC`, with 12.6%; and `C[C@H](NC(=O)[C@@H]1CCCN1C(=O)[C@@H]1CCCN1C(=O)c1ccccc1)c1ccccc1`, with -24.1%.
Then `CCOc1ccccc1NC(=S)NC(=O)CCc1ccccc1`, with -6.79%; and `CCN1/C(=C\c2ccc3ccccc3[n+]2CC)Sc2cc(C)ccc21`, with 47.2% (active).
For `C/C(=N/OC(=O)c1cccc(C(F)(F)F)c1)c1cnccn1`, the inhibition is -1.12%.
Then `CC(=O)c1cc(C#N)c(SCC(=O)Nc2nccs2)nc1C`, with -13.3%.
Then `CCN1C(=O)C(C(=O)NC(C)c2ccccc2)C2CC1(C)Oc1ccccc12` (configuration not stated), with -9.9%.
Then `O=S(=O)(Nc1ccccc1Br)c1cccs1`, with -11%; and `COc1ccccc1C(=O)NC(CCSC)C(=O)N1CCN(C/C=C/c2ccccc2)CC1` (configuration not stated), with -0.28%; and `NC(=O)c1ccc(NC(=O)COC(=O)C(Cc2ccccc2)NC(=O)c2ccccc2)cc1` (configuration not stated), with 18.1%.
Regarding `COc1ccc(CC(=O)Nc2nc(-c3ccc(F)c(F)c3)cs2)cc1OC`, the inhibition is 32.9% (active).
Then `CCN(CC)CCN1C(=O)C2C(C(=O)Nc3ccc(Br)cc3)C3C=CC2(O3)C1C(=O)NC1CCCCC1` (configuration not stated), with -12.1%; and `CCCN(C(=O)CSc1nnnn1C)c1c(N)n(Cc2ccccc2)c(=O)[nH]c1=O`, with 4.6%; and `COc1ccc2cc(C(=O)NCC3CCCO3)[nH]c2c1` (configuration not stated), with -13.7%.
Then `O=C(N/N=C/c1ccc(OCC2COCCO2)cc1)c1ccc(Br)cc1` (configuration not stated), with -8.18%.
Then `O=C(COc1ccc(F)cc1)N(CC1=CCS(=O)(=O)C1)c1ccccc1`, with -14.8%.
For the molecule `O=S(=O)(NC1CCCCC1N1CCC(O)CC1)c1ccc(Cl)cc1` (configuration not stated), the inhibition is -4.04%.
Then `COC(=O)c1ccc(-c2c(-c3ccccc3)ncc3cc(OC)c(OC)cc23)cc1`, with 8.1%; and `CCSC1=C(C#N)C(=O)n2c1cc1c2CCCC1`, with -1.55%; and `Cc1ccc(C)c(NC(=O)C2Cc3ccccc3CN2C(=O)OCc2ccccc2)c1` (configuration not stated), with -8.92%.
Take `CCS(=O)(=O)c1ccc(C(=O)NC)c(Cl)c1Cl`: the inhibition is -11.1%.
As to `O=C(CC(O)(C(F)(F)F)C(F)(F)F)Nc1ccc(Cl)c(Cl)c1`, the inhibition was 42.9% (active).
Then `CCn1c(=S)[nH]c2cc(S(=O)(=O)N3CCOCC3)ccc21`, with -3.41%.
For `CCc1ccccc1NC(=O)CN1CCN(C(=O)c2cc(C3CC3)nn2-c2ccccc2)CC1`, the inhibition is -11.2%.
Then `Cc1cccn2c(=O)c3cc(C#N)c(=O)n(CCCN4CCOCC4)c3nc12`, with 25.6% (active).
With `Nc1ccc2nn(-c3ccc(Cl)cc3)nc2c1`, the inhibition was -10.4%.
Then `CC(C)(C)n1nc2c(c1NC(=O)c1cc3ccccc3o1)CSC2`, with -14.9%.
Then `CN1OC(COC(=O)c2ccc(Cl)cc2)CC1c1ccccc1` (configuration not stated), with 28.7% (active); and `O=[N+]([O-])c1ccc2c(c1)C(O)n1nc(-c3ccccc3)nc1S2` (configuration not stated), with -21.9%.
With `CC1CCCCN1S(=O)(=O)CCNC(=O)c1ccccc1` (configuration not stated), the inhibition is 14.2%.
`Cc1ccc(S(=O)(=O)N2CCC(=O)N([C@H](COCc3ccccc3)Cc3ccccc3)CC2)cc1`: the inhibition was -5.28%.
Then `CCNC(=S)NNC(=O)Cc1ccccc1`, with 32.5% (active); and `Cc1ccc(NC(=O)c2sccc2C)cc1[N+](=O)[O-]`, with -7.01%.
Then `CCO/N=C(/C)c1c(O)cc(-c2ccccc2)n(-c2ccccc2)c1=O`, with -7.62%.
Then `COc1cc(C(c2c(NC(=O)c3ccco3)sc(C)c2C)N2CCOCC2)cc(OC)c1OC` (configuration not stated), with 5.36%; and `CCCCCCCCn1c2c(c(=N)c3c1CCC3)CCCC2`, with 32.5% (active).
Regarding `CN1CCN(Cc2nc3cc(NC(=O)COc4ccc([N+](=O)[O-])cc4)ccc3n2C)CC1`, the inhibition is -3.48%.
Then `COc1cc(S(=O)(=O)N2CCOCC2)ccc1NC(=O)COc1ccc(N(C)S(=O)(=O)c2ccc(C)cc2)cc1`, with -12%; and `CC(C)C(=O)Nc1ccc2c3c(cccc13)CC2`, with -5.37%.
Then `CC(C)OCCCNc1ncnc2c1[nH]c1ccc(F)cc12`, with 26.5% (active); and `Nc1c(N(Cc2ccco2)C(=O)c2cccc(F)c2)c(=O)[nH]c(=O)n1Cc1ccccc1`, with 0.73%.
Then `CCc1cc(C(c2ccccc2OC)N2CCOCC2)c(NC(=O)c2ccccc2)s1` (configuration not stated), with 24.8% (active); and `O=C1C=CN2CCCC2CC1` (configuration not stated), with -0.95%; and `Cc1ccccc1N(C(=O)Cc1cccs1)C(C(=O)NC1CCCCC1)c1cn(C)nc1C` (configuration not stated), with -4.07%.
In the case of `Cc1cc(=O)n2nc(N3CCCC(C(=O)NCc4ccc(Cl)cc4)C3)sc2n1` (configuration not stated), the inhibition was -0.44%.
Then `CCOC1CCCCC1NS(=O)(=O)c1ccc(Cl)cc1` (configuration not stated), with 38.7% (active); and `O=C1C(C=NCC2CCCO2)=C(O)c2ccccc21` (configuration not stated), with -5.68%.
Take `CCn1ccnc1CN(C)C(=O)c1cc(COc2ccc(Cl)cc2OC)on1`: the inhibition is -6.33%.

(Values after PubChem BioAssay AID602250 (The Scripps Research Institute Molecular Screening Center, 2012).)
